# From PubChem BioAssay AID1159580 (chemical genetic matrix, 2015)
# Several values for one entry are separate records, joined by “and”; a condition that tells them apart may be missing. Equal entries are not always repeated. The whole screen tested about 5,500 compounds, of which about 2,000 (36%) were called active. Roughly 18% stayed inconclusive and do not appear here. The list shows a part of the results. Unmarked numbers belong to inactive results. No stated cut-off is given here; in the data, active means normalized growth mostly below about 0.91 (no sharp cut-off); inconclusive means no clear call, values can overlap the other calls; inactive means mostly above about 0.92.
# Experiment: chemical genetic growth profiling, strain panel (AID 1159580);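 further: tested at 20 µM; growth read once vehicle control cultures reached saturation at 30 °C; 1 = growth at the plate median or of vehicle wells; lower values mean less growth of the strain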
# Conditions: S. cerevisiae deletion strains, growth OD
compound,measurement,setting,value
CC[C@H](C)C(=O)O[C@H]1C[C@@H](C)C=C2C=C[C@H](C)[C@H](CC[C@@H]3C[C@@H](O)CC(=O)O3)[C@H]21,normalized growth,"locus YAL013W, strain DEP1, active compounds read low",0.982
same,normalized growth,"locus YAL021C, strain ccr4, active compounds read low",0.82 (active)
same,normalized growth,"locus YAL026C, strain drs2, active compounds read low",0.994
same,normalized growth,"locus YAL030W, strain snc1, active compounds read low",1.01
same,normalized growth,"locus YBL061C, strain skt5, active compounds read low",1
same,normalized growth,"locus YBR009C, strain hhf1, active compounds read low",1.02
same,normalized growth,"locus YBR021W, strain FUR4, active compounds read low",1.04
same,normalized growth,"locus YBR023C, strain chs3, active compounds read low",1.01
same,normalized growth,"locus YBR171W, strain sec66, active compounds read low",1
same,normalized growth,"locus YBR229C, strain ROT2, active compounds read low",0.944
same,normalized growth,"locus YBR231C, strain swc5, active compounds read low",0.915
same,normalized growth,"locus YBR279W, strain paf1, active compounds read low",1.01
same,normalized growth,"locus YCL011C, strain gbp2, active compounds read low",1.01
same,normalized growth,"locus YCL016C, strain dcc1, active compounds read low",0.999
same,normalized growth,"locus YCL029C, strain bik1, active compounds read low",0.991
same,normalized growth,"locus YCL061C, strain MRC1, active compounds read low",0.997
same,normalized growth,"locus YCL069W, strain vba3, active compounds read low",1.01
same,normalized growth,"locus YCR088W, strain abp1, active compounds read low",0.998
same,normalized growth,"locus YDL005C, strain med2, active compounds read low",0.982
same,normalized growth,"locus YDL035C, strain GPR1, active compounds read low",0.961
same,normalized growth,"locus YDL040C, strain nat1, active compounds read low",1.01
same,normalized growth,"locus YDL074C, strain BRE1, active compounds read low",1
same,normalized growth,"locus YDL101C, strain DUN1, active compounds read low",0.977
same,normalized growth,"locus YDL134C, strain PPH21, active compounds read low",0.971
same,normalized growth,"locus YDL185W, strain tfp1, active compounds read low",0.977
same,normalized growth,"locus YDL192W, strain arf1, active compounds read low",0.983
same,normalized growth,"locus YDR001C, strain nth1, active compounds read low",1
same,normalized growth,"locus YDR069C, strain doa4, active compounds read low",1.01
same,normalized growth,"locus YDR101C, strain arx1, active compounds read low",1.02
same,normalized growth,"locus YDR137W, strain rgp1, active compounds read low",1.28 [resistant] (active)
same,normalized growth,"locus YDR150W, strain NUM1, active compounds read low",0.967
same,normalized growth,"locus YDR159W, strain sac3, active compounds read low",1.02
same,normalized growth,"locus YDR162C, strain NBP2, active compounds read low",0.951
same,normalized growth,"locus YDR195W, strain ref2",1.06
same,normalized growth,"locus YDR297W, strain sur2, active compounds read low",0.997
same,normalized growth,"locus YDR318W, strain mcm21, active compounds read low",0.996
same,normalized growth,"locus YDR334W, strain swr1, active compounds read low",0.954
same,normalized growth,"locus YDR335W, strain msn5, active compounds read low",1
same,normalized growth,"locus YDR388W, active compounds read low",0.996
same,normalized growth,"locus YDR392W, strain spt3, active compounds read low",0.983
same,normalized growth,"locus YDR502C, strain sam2, active compounds read low",0.969
same,normalized growth,"locus YEL003W, strain gim4, active compounds read low",1
same,normalized growth,"locus YEL037C, strain rad23, active compounds read low",1
same,normalized growth,"locus YEL061C, strain CIN8 (second series), active compounds read low",1
same,normalized growth,"locus YEL061C, strain CIN8, active compounds read low",0.979
same,normalized growth,"locus YER015W, strain faa2, active compounds read low",1.01
same,normalized growth,"locus YER016W, strain bim1, active compounds read low",1
same,normalized growth,"locus YER110C, active compounds read low",0.974
same,normalized growth,"locus YER111C, strain swi4, active compounds read low",1.01
same,normalized growth,"locus YER155C, strain BEM2 (second series), active compounds read low",1.01
same,normalized growth,"locus YER155C, strain BEM2, active compounds read low",0.986
same,normalized growth,"locus YER167W, strain BCK2, active compounds read low",0.942
same,normalized growth,"locus YFR010W, strain ubp6, active compounds read low",1.02
same,normalized growth,"locus YGL078C, strain dbp3, active compounds read low",0.984
same,normalized growth,"locus YGL086W, strain mad1, active compounds read low",0.968
same,normalized growth,"locus YGL167C, strain pmr1, active compounds read low",0.998
same,normalized growth,"locus YGL173C, strain kem1, active compounds read low",1.01
same,normalized growth,"locus YGL227W, strain vid30, active compounds read low",0.996
same,normalized growth,"locus YGL240W, strain doc1, active compounds read low",1.04
same,normalized growth,"locus YGL248W, strain PDE1, active compounds read low",0.974
same,normalized growth,"locus YGL253W, strain hxk2, active compounds read low",0.996
same,normalized growth,"locus YGR078C, strain PAC10, active compounds read low",0.996
same,normalized growth,"locus YGR135W, strain pre9, active compounds read low",0.942
same,normalized growth,"locus YGR229C, strain SMI1, active compounds read low",0.95
same,normalized growth,"locus YGR252W, strain gcn5, active compounds read low",0.878
same,normalized growth,"locus YHR013C, strain ard1, active compounds read low",1.04
same,normalized growth,"locus YHR027C, strain rpn1, active compounds read low",1.01
same,normalized growth,"locus YHR030C, strain SLT2, active compounds read low",0.985 and 0.963
same,normalized growth,"locus YHR079C, strain IRE1 (second series), active compounds read low",0.995
same,normalized growth,"locus YHR079C, strain IRE1, active compounds read low",0.992
same,normalized growth,"locus YHR094C, strain hxt1, active compounds read low",0.989
same,normalized growth,"locus YHR129C, strain ARP1, active compounds read low",0.996
same,normalized growth,"locus YHR142W, strain chs7, active compounds read low",1
same,normalized growth,"locus YHR200W, strain rpn10, active compounds read low",0.994
same,normalized growth,"locus YIL066C, strain RNR3, active compounds read low",0.965
same,normalized growth,"locus YIL073C, strain SPO22, active compounds read low",0.823
same,normalized growth,"locus YIL125W, strain kgd1, active compounds read low",0.974
same,normalized growth,"locus YIR030C, strain dcg1, active compounds read low",0.976
same,normalized growth,"locus YJL092W, strain hpr5, active compounds read low",1
same,normalized growth,"locus YJL095W, strain BCK1 (second series), active compounds read low",1.01
same,normalized growth,"locus YJL095W, strain BCK1, active compounds read low",0.988 and 0.96
same,normalized growth,"locus YJL115W, strain asf1, active compounds read low",1.01
same,normalized growth,"locus YJL129C, strain trk1, active compounds read low",0.997
same,normalized growth,"locus YJL134W, strain LCB3, active compounds read low",0.979
same,normalized growth,"locus YJL154C, strain vps35, active compounds read low",1.01
same,normalized growth,"locus YJL164C, strain tpk1, active compounds read low",1
same,normalized growth,"locus YJL166W, strain qcr8, active compounds read low",1.01
same,normalized growth,"locus YJL168C, strain set2, active compounds read low",0.996
same,normalized growth,"locus YJL187C, strain SWE1 (second series), active compounds read low",0.989
same,normalized growth,"locus YJL187C, strain SWE1, active compounds read low",1
same,normalized growth,"locus YJR043C, strain POL32, active compounds read low",1.04
same,normalized growth,"locus YJR066W, strain TOR1, active compounds read low",0.915
